# Results reported in PubChem BioAssay.
# The source made the active and inactive calls.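 How the source made its calls, unless noted: active means superoxide response below 65% of plate, a cut near 3 SD across the whole screen; inactive means the rest.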
# Assays:
# [1] = reduced mouse 2C T cell binding to pMHC/ICAM-1 vesicles – MLPCN validation set, flow cytometry, LFA-1/ICAM-1 modulator project, pilot screen (AID 2523;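 active means response below a set limit, under 55% cells CD8-positive and vesicle-bound, and CD8 cells' 90th-percentile brightness under 279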;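 on vesicle binding response: mean PE anti-B7-1 fluorescence of CD8+ cells relative to row control; 100% = QL9-loaded vesicles with DMSO vehicle in the same plate row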); conditions: 2C mouse CD8+ T cells, at 7 µM, stronger effect = lower value; double positive events: measured here: CD8+/vesicle+ event percentage
# [2] = biological target: Integrin beta-1 (Homo sapiens) + Integrin alpha-4 (Homo sapiens) (UniProt P13612+P05556); assay: alpha4beta1 integrin LIBS antibody binding reduction – U937 cells, HUTS-21 mAb, flow cytometry, validation set, VLA-4 allosteric modulator project, pilot screen (AID 2674;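 active means inhibition above 50%, about 3 SD of the validation set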;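 further: antibody binding induced by the VLA-4 ligand LDV present at three times its Kd; 0% = LDV ligand with antibody and no compound and 100% = antibody without LDV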); conditions: HUTS-21 LIBS mAb binding, at 6.7 µM, stronger effect = higher value, binding induced by LDV ligand
# Integrin beta-1 (Homo sapiens) + Integrin alpha-4 (Homo sapiens), sequence (P05556 whole entry, looked up): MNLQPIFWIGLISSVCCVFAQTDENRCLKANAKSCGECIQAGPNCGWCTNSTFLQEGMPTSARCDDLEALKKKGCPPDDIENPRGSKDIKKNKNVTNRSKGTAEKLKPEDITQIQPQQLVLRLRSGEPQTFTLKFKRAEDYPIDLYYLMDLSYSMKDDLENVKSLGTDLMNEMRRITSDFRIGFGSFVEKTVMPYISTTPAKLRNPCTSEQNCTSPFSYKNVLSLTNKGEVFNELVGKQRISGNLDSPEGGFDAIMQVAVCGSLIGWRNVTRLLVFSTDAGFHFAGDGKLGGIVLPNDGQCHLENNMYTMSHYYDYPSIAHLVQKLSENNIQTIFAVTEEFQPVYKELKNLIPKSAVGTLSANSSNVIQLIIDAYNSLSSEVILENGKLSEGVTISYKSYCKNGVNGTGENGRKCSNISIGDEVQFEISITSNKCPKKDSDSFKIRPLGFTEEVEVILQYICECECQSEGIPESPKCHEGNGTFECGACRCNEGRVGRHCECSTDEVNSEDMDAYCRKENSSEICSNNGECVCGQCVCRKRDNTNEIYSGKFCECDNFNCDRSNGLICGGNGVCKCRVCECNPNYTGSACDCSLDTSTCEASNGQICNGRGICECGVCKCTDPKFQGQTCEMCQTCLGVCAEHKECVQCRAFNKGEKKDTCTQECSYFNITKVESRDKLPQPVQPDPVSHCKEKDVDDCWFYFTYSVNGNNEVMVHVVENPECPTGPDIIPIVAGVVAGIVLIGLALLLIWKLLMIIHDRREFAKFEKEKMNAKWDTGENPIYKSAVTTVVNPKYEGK
# Integrin beta-1 (Homo sapiens) + Integrin alpha-4 (Homo sapiens), sequence (P13612 whole entry, looked up): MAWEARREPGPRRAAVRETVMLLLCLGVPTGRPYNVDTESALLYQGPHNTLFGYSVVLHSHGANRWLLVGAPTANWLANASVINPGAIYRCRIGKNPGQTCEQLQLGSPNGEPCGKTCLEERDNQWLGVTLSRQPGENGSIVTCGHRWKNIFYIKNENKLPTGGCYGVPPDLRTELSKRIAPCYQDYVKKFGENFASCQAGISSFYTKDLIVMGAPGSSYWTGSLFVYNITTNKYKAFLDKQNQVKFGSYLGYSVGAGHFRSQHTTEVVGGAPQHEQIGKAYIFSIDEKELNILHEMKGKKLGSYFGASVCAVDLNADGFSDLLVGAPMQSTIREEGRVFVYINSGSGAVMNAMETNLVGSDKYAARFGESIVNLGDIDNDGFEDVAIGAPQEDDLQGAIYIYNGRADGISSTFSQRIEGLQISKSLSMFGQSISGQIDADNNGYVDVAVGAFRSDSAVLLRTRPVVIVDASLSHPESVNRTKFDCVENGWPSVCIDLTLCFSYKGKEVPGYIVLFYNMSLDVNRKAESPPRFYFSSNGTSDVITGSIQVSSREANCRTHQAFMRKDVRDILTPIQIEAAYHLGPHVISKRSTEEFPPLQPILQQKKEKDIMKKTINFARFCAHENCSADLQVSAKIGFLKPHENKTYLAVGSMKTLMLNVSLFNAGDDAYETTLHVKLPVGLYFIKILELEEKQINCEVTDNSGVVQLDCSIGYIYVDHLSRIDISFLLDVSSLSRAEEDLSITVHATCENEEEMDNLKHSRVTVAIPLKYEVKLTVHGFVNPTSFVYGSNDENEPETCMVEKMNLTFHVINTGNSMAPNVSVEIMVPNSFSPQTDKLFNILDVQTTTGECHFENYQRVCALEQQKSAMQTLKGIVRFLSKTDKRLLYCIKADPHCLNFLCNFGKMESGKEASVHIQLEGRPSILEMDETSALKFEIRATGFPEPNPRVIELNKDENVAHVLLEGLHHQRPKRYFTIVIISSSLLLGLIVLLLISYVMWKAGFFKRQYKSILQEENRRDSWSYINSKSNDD
# [3] = calorie-restriction mimetic ROS inhibitors, yeast – validation compound set, pilot screen (AID 2706);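 further: yeast exposed to compound for one week at 30 degrees C before staining; 100% = mean of all compound wells on the same plate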; conditions: S. cerevisiae aging, superoxide DHE fluorescence; at 10 µM, stronger effect = lower value
# [4] = biological target: Beta-adrenergic receptor kinase 1 (Homo sapiens) (UniProt P25098); assay: GRK2 binders displacing RNA aptamer, biochemical, validation, human GRK2, bead flow cytometry (AID 488806;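 active means aptamer binding inhibition above 30%, about 3 SD of noise from non-fluorescent compounds; inactive means inhibition at or below 30%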); conditions: bead-bound GRK2, FAM-aptamer displacement, at 10 µM, stronger effect = higher value
# Beta-adrenergic receptor kinase 1 (Homo sapiens), sequence (P25098 whole entry, looked up): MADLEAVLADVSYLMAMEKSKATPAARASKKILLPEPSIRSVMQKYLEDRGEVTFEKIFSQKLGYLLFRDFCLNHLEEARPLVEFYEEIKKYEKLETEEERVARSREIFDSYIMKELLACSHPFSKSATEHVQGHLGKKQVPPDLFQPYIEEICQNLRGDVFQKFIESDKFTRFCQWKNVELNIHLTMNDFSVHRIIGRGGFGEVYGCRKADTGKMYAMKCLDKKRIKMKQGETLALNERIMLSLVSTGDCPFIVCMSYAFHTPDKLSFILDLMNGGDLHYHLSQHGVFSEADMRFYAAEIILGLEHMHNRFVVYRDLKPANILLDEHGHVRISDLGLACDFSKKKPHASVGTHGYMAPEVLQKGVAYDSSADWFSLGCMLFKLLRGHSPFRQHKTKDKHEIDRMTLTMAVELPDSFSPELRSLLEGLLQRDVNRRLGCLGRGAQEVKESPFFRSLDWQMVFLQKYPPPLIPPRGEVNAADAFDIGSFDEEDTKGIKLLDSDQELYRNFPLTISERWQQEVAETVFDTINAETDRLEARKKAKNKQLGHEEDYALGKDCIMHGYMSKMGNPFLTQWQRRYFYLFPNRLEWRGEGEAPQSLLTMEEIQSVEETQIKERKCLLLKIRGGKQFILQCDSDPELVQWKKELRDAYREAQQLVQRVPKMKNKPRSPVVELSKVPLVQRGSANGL
# [5] = biological target: AP-2 complex subunit beta (Homo sapiens) (UniProt P63010); assay: beta-arrestin/AP2 interaction blockers – biochemical, validation set, GST-AP2 beads, flow cytometry, pilot screen (AID 504541;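 active means inhibition above 54%, about 3 SD of non-fluorescent compounds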;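 further: AP2 carries R879A mutation and is captured from E. coli lysate; bead-bound FITC arrestin peptide fluorescence measuring arrestin peptide binding to AP2; 0% = DMSO wells and 100% = excess unlabeled arrestin peptide control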); conditions: FITC arrestin peptide, at 10 µM, stronger effect = higher value, AP2 beta2 appendage fragment, R879A mutant
# AP-2 complex subunit beta (Homo sapiens), sequence (P63010 whole entry, looked up, the tested form may be a part, one chain of several): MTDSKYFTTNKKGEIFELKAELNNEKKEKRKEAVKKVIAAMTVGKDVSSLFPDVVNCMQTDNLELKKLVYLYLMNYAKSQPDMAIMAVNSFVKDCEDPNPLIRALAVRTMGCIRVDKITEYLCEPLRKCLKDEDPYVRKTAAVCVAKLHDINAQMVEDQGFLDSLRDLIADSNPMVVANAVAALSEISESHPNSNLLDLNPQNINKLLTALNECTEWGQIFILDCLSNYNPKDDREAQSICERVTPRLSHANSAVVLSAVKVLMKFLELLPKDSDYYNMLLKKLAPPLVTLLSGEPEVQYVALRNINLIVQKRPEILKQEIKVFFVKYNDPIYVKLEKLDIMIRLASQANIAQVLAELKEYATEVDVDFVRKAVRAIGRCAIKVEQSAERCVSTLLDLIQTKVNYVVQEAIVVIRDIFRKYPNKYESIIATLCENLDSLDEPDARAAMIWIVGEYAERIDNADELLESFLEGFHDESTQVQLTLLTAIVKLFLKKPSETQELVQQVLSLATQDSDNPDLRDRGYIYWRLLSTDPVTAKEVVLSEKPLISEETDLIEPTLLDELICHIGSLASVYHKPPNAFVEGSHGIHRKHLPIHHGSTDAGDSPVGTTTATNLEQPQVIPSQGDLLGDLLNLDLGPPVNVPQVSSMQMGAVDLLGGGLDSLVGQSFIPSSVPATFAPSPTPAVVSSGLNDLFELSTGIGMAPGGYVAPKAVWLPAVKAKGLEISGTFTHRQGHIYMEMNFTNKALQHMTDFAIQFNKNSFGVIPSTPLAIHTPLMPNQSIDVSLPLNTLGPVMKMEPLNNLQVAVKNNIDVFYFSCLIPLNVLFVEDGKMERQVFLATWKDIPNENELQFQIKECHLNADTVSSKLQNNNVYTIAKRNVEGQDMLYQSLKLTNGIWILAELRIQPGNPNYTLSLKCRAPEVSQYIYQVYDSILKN
# [6] = cytosolic pH regulators acting via V-ATPase – S. cerevisiae, pHLuorin, HTS validation (AID 504600; in the data active means response above about 15%;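 further: plate controls were DMSO for no effect and reference compound for full effect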); conditions: V-ATPase proton transport, at 10 µM, stronger effect = higher value
# [7] = tested on: anti-desmoglein-3 scFv antibody binding to human DSG3; assay: blockers of pathogenic pemphigus antibody–desmoglein-3 binding – biochemical, validation compound set, bead-based, flow cytometry, pilot screen (AID 588368;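 active means binding below the plate cutoff, the plate median minus 3 SD, with a reading above zero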;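 further: signal is the median channel fluorescence of bead-bound GFP antibody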); conditions: Protein G beads, DSG3-Fc, scFv-GFP binding, at 10 µM, stronger effect = lower value
# [8] = Nile Red efflux blockade in pump-expressing yeast – validation compound set, multiplex, phenotypic, pilot screen (AID 588506;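 active means efflux inhibition above 0.42, the validation set average plus 4 SD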;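 further: Nile Red retained in cells so higher fluorescence means more efflux inhibition; 0 = negative control wells and 1 = enniatin B 25 µM full block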); conditions: S. cerevisiae pump-expressing triplex, Nile Red efflux flow cytometry; at 10 µM; stronger effect = higher value; the pumps come from Candida albicans
# [9] = biological target: ATP-binding cassette sub-family B member 6 (Homo sapiens) (UniProt Q9NP58); assay: blockers of ABCB6-driven porphyrin uptake – K562-ABCB6 cells, flow cytometry, validation set, pilot screen (AID 588550;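 active means inhibition above the screen-wide mean plus 3 SD, about 51%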;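 further: 0% = DMSO wells and 100% = benzethonium chloride 70 µM positive control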); conditions: K562-ABCB6 porphyrin accumulation, 1 h, at 10 µM, stronger effect = higher value
# ATP-binding cassette sub-family B member 6 (Homo sapiens), sequence (Q9NP58 whole entry, looked up): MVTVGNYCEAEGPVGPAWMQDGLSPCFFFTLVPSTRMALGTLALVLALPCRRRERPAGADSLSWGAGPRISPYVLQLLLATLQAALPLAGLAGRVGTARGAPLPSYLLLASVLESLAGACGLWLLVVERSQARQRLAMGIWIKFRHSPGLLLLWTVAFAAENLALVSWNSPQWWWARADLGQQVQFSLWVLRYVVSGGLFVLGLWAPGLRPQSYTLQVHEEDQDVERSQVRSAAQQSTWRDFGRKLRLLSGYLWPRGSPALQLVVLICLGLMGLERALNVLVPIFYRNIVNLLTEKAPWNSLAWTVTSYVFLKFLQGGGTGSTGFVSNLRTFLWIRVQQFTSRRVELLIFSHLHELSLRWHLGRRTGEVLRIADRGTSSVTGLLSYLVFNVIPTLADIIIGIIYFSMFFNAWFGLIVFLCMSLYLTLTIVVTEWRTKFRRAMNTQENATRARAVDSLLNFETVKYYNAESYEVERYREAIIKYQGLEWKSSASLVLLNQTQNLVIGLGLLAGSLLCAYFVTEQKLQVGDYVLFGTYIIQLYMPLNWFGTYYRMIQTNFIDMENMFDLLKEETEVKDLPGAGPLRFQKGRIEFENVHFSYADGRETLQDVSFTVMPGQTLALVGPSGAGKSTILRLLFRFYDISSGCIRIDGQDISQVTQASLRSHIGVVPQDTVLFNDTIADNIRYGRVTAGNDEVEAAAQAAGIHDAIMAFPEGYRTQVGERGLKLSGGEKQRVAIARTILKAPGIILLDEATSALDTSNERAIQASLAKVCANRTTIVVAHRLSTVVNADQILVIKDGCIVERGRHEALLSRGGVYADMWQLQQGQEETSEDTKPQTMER
# [10] = AML differentiation inducers, ER-HoxA9 marrow cells – cell-based, GFP/MAC1 double positive, flow cytometry, validation set, primary screen (AID 588685;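 active means differentiation response of at least 50%, scaled between solvent and reference control, from cells with both markers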;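 further: compound exposure lasts four days before antibody staining and flow analysis; 0% = DMSO wells and 100% = 5 µM fulvestrant positive control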); conditions: stronger effect = higher value, normalized: vehicle 0, fulvestrant 100
# [11] = biological target: Beta-2 adrenergic receptor (Homo sapiens) (UniProt P07550); assay: agonist-induced loss of surface beta2AR – cell-based, FAP fluorogen, flow cytometry, validation set, pilot screen (AID 504459;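 active means percent response above 42, roughly 3 SD of non-fluorescent test compounds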;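 further: agonist-driven loss of surface beta2AR via internalization measured by FAP dye flow cytometry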); conditions: Am2.2-beta2AR cells, at 10 µM, stronger effect = higher value
# Beta-2 adrenergic receptor (Homo sapiens), sequence (P07550 whole entry, looked up): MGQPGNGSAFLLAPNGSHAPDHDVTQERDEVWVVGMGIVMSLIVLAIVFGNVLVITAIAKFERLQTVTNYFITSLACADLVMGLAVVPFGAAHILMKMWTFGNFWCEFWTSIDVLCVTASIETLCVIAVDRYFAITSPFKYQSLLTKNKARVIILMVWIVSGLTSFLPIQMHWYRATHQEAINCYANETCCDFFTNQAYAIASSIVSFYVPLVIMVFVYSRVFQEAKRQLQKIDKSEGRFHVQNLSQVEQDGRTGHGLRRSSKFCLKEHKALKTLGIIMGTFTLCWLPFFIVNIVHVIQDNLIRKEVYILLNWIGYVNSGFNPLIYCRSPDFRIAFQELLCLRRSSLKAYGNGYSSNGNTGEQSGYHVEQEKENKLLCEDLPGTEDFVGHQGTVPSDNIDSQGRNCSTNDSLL
Structure (SMILES),double positive events [1],vesicle binding response [1],inhibition [2],superoxide response (% of plate) [3],aptamer binding inhibition [4],inhibition [5],response [6],binding (% of control) [7],efflux inhibition (fraction of control) [8],inhibition [9],differentiation response [10],response [11]
CNC[C@H](O)c1cccc(O)c1,61.2%,124% (inactive),-10.5% (inactive),96.3% (inactive),0% (inactive),-4.38% (inactive),3.91% (inactive),102% (inactive),0.875 (active),-8% (inactive),7.13% (inactive),–
CCN1C(=O)C(CC(=O)Nc2ccc(F)cc2)N(Cc2ccc3c(c2)OCO3)C1=S (stereo unspecified),56.3%,124% (inactive),7.76% (inactive),101% (inactive),0% (inactive),-7.91% (inactive),0.48% (inactive),107% (inactive),0.44 (active),4% (inactive),58.4% (active),22.9% (inactive)
CC(=O)O[C@]1(C(C)=O)CC[C@H]2[C@@H]3C=C(C)C4=CC(=O)CC[C@]4(C)[C@H]3CC[C@@]21C,65.3%,252% (inactive),-0.27% (inactive),95.9% (inactive),3% (inactive),1.74% (inactive),-0.81% (inactive),101% (inactive),0.29 (inactive),-2% (inactive),7.82% (inactive),-24.4% (inactive)
O=C(c1ccccc1)N1CCN(C(=O)c2ccccc2)CC1,57.3%,175% (inactive),-0.43% (inactive),102% (inactive),7% (inactive),-3.54% (inactive),-5.95% (inactive),104% (inactive),-0.13 (inactive),3% (inactive),12% (inactive),-22.4% (inactive)
O=C(NC(CO)Cc1ccc([N+](=O)[O-])cc1)C(Cl)Cl (stereo unspecified),57.3%,146% (inactive),-11.4% (inactive),100% (inactive),15% (inactive),0.05% (inactive),0.32% (inactive),100% (inactive),-0.24 (inactive),14% (inactive),-24.4% (inactive),–
CCOc1ccc(CC2c3cc(OCC)c(OCC)cc3CCN2C(=O)CN2CCN(C)CC2)cc1OCC (stereo unspecified),61.7%,160% (inactive),-11.3% (inactive),82.4% (inactive),0% (inactive),5.19% (inactive),-5.23% (inactive),108% (inactive),-0.04 (inactive),4% (inactive),-3.02% (inactive),-8.24% (inactive)
CN(C)CCOc1ccccc1Cc1ccccc1,69.2%,210% (inactive),23.6% (inactive),85.8% (inactive),4% (inactive),-8.22% (inactive),-1.1% (inactive),104% (inactive),-0.13 (inactive),14% (inactive),-1.05% (inactive),-20.2% (inactive)
CC(C)C1Cc2[nH]c(=O)c(C(=O)O)cc2CO1 (stereo unspecified),64.9%,1810% (inactive),25.5% (inactive),95.9% (inactive),4% (inactive),-1.16% (inactive),-0.04% (inactive),94.2% (inactive),-0.1 (inactive),10% (inactive),3.18% (inactive),-2.38% (inactive)
Cc1csc(-c2coc3cc(O)cc(C)c3c2=O)n1,63.8%,138% (inactive),2.3% (inactive),119% (inactive),2% (inactive),13.4% (inactive),-4.09% (inactive),97.4% (inactive),-0.03 (inactive),17% (inactive),2.4% (inactive),0.13% (inactive)
COC(=O)c1cc(-c2c(C)oc3cc(OC)ccc3c2=O)c(C)o1,59.2%,199% (inactive),2.3% (inactive),96.8% (inactive),1% (inactive),2.24% (inactive),1.93% (inactive),105% (inactive),-0.1 (inactive),8% (inactive),18.4% (inactive),7.03% (inactive)
O=c1cc(Cn2ccnc2)c2cc3c(cc2o1)CCC3,57.6%,143% (inactive),-11.3% (inactive),99.2% (inactive),-2% (inactive),8.12% (inactive),-1.72% (inactive),105% (inactive),0.08 (inactive),2% (inactive),48.8% (inactive),-7.31% (inactive)
CCNCCC(CCC(C)C)c1ccc2c(c1)OCO2 (stereo unspecified),54.2%,233% (inactive),9.09% (inactive),103% (inactive),-1% (inactive),-9.39% (inactive),-1.01% (inactive),96.9% (inactive),-0.16 (inactive),-3% (inactive),9.49% (inactive),–
COc1c2occc2c(OC)c2c(=O)cc(C)oc12,48.6%,176% (inactive),8.15% (inactive),108% (inactive),1% (inactive),-4.24% (inactive),3.33% (inactive),102% (inactive),0.1 (inactive),5% (inactive),33.7% (inactive),–
COc1ccc(C)cc1S(=O)(=O)Nc1ccc(F)cc1,64.5%,172% (inactive),5.61% (inactive),98.8% (inactive),1% (inactive),2.42% (inactive),-2.48% (inactive),102% (inactive),0.06 (inactive),17% (inactive),-3.11% (inactive),0.44% (inactive)
Oc1ccc(Oc2ncc(Cl)cc2Cl)cc1,61.9%,223% (inactive),-3.67% (inactive),73.7% (inactive),2% (inactive),-4.55% (inactive),8.39% (inactive),107% (inactive),0.12 (inactive),6% (inactive),-12.9% (inactive),-11% (inactive)
CN(C)C(=O)C(CCN1CCC(O)(c2ccc(Cl)cc2)CC1)(c1ccccc1)c1ccccc1,70.4%,180% (inactive),44% (inactive),86.8% (inactive),1% (inactive),2.98% (inactive),6.9% (inactive),104% (inactive),0.08 (inactive),2% (inactive),-3.02% (inactive),–
COc1ccc(CCN=C(N)C(C)c2ccccc2)cc1OC (stereo unspecified),62.6%,238% (inactive),5.69% (inactive),93.8% (inactive),4% (inactive),-6.07% (inactive),-1.3% (inactive),97.3% (inactive),-0.04 (inactive),5% (inactive),7.82% (inactive),-11.2% (inactive)
COc1ccc2cc[nH]c2c1,67.5%,407% (inactive),-5.38% (inactive),104% (inactive),2% (inactive),-3.08% (inactive),0.61% (inactive),103% (inactive),0 (inactive),5% (inactive),-10.9% (inactive),-20.2% (inactive)
COc1ccc2c(CCNC(=O)c3ccc([N+](=O)[O-])cc3)c[nH]c2c1,56.1%,210% (inactive),-5.89% (inactive),105% (inactive),3% (inactive),-2.03% (inactive),-0.21% (inactive),101% (inactive),-0.03 (inactive),4% (inactive),-21.6% (inactive),7.52% (inactive)
CSc1ccc2c(c1)N(CCC1CCCCN1C)c1ccccc1S2 (stereo unspecified),66.7%,166% (inactive),27.1% (inactive),88.6% (inactive),-7% (inactive),0.21% (inactive),-0.24% (inactive),106% (inactive),-0.145 (inactive),–,11.5% (inactive),60.7% (active)
Cc1ccc2nc3c(cc(C(=O)NCC4CCCO4)c(=N)n3CCCOC(C)C)c(=O)n2c1 (stereo unspecified),62.1%,176% (inactive),9.09% (inactive),82.4% (inactive),0% (inactive),-3.18% (inactive),-20.8% (inactive),100% (inactive),0.33 (inactive),14% (inactive),-24.4% (inactive),–
Cc1ccsc1/C=N\NC(=O)c1ccc2c(c1)OCO2,62.5%,183% (inactive),10.9% (inactive),97% (inactive),3% (inactive),11.1% (inactive),1.01% (inactive),99.5% (inactive),-0.12 (inactive),7% (inactive),1.41% (inactive),–
CCN(CC)CCN1C(=O)C(=O)/C(=C(/O)c2c(C)[nH]c(C(=O)OC)c2C)C1c1cccnc1 (stereo unspecified),60.5%,235% (inactive),-19.5% (inactive),95.2% (inactive),4% (inactive),0.35% (inactive),-2.49% (inactive),103% (inactive),0.05 (inactive),9% (inactive),-12% (inactive),13.3% (inactive)
CC[C@H](CO)NCCN[C@H](CC)CO,56.6%,193% (inactive),-2.11% (inactive),112% (inactive),-2% (inactive),-14.5% (inactive),2.83% (inactive),112% (inactive),0.06 (inactive),12% (inactive),-19.6% (inactive),–
c1ccc2c(CC3=NCCN3)cccc2c1,49.4%,192% (inactive),11.9% (inactive),99% (inactive),1% (inactive),-1.38% (inactive),1.28% (inactive),96.2% (inactive),-0.16 (inactive),11% (inactive),7.87% (inactive),–
COC(=O)c1[nH]c2ccc(F)cc2c1NC(=O)C1=COCCO1,55.5%,252% (inactive),-3.04% (inactive),89.2% (inactive),1% (inactive),1.47% (inactive),-2.26% (inactive),92.8% (inactive),-0.01 (inactive),7% (inactive),45% (inactive),–
